# This is a sample that favours compounds with a hit; in the whole collection about 3.4% have one here.
# AmpC inh detg = qHTS Inhibitors of AmpC Beta-Lactamase (assay with detergent) | P00811 | AmpC hydrolysis of nitrocefin, absorbance 480 nm, 0.01% Triton | Potency, µM (titrated, usually from 114 µM), for inactives: top-dose activity change, negative = inhibition, most hits filed as inhibitors | 370,000 tested, 0.041% active | AID 485294, 2010;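 note: 0% = no-compound wells and -100% = no-enzyme wells; nearly all actives have a fitted effect of over 25% in size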
# Target sequence (P00811 whole entry, looked up): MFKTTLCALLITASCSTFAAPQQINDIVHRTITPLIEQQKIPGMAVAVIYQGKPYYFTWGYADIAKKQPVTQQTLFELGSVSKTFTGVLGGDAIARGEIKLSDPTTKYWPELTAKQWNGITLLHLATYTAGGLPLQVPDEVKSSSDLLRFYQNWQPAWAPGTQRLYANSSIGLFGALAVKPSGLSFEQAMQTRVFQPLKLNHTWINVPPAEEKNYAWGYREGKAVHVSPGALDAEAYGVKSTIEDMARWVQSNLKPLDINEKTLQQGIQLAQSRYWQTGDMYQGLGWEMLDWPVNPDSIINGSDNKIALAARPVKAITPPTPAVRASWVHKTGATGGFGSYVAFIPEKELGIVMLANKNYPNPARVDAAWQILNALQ
#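 AmpC (5.3 nM in the dispensed reagent) in 20 mM phosphate pH 7.0 with 0.01% (detergent screen) or 0.0001% Triton X-100 was preincubated with compounds for 15 min at room temperature. Nitrocefin was then added from an 800 uM solution, and hydrolysis was followed at 480 nm.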
# RE007 growth inh = qHTS Assay for Inhibitors of the HIV-1 protein Vpr; S. pombe RE007 Vpr strain, BacTiter-Glo ATP luminescence, 24 h; 360,000 tested, 0.21% active; Potency, µM (series often up to 92.2 µM), for inactives: at the top dose activity change, negative = less growth, actives largely listed as inhibitors; active = well fitted falling curve with a large enough effect; inconclusive = small, poorly fitted or top-dose-only effect; inactive = no such curve, though single readings can be large or run the other way; note: nearly all actives have a fitted effect of over 50% in size
#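 Fission yeast RE007 carrying one integrated HIV-1 vpr copy, seeded at OD 0.01 in PMG+AL medium with 23 nL pinned compound. Grown 24 h at 30 degrees; viability read by BacTiter-Glo luminescence after 5 min.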
# Sm TGR block = qHTS Assay for the Inhibitors of Schistosoma Mansoni Peroxiredoxins; Potency, µM (doses to about 114 µM), for the others: at the highest dose activity change, negative = inhibition, hits mostly inhibitors; Schistosoma mansoni thioredoxin glutathione reductase (TGR), Q962Y6; 360,000 tested, 3% active; purified TGR, DTNB reduction, TNB absorbance 405 nm; note: nearly all actives have a fitted effect of over 60% in size
#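 First, TGR (20 nM dispensed) and NADPH were mixed with compound. Second, a 15 min room-temperature incubation followed. Third, further NADPH and then DTNB were added to start the reaction. Finally, TNB absorbance was monitored kinetically.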
# AmpC inh no detg = qHTS Inhibitors of AmpC Beta-Lactamase (assay without detergent); AmpC nitrocefin hydrolysis, absorbance 480 nm, 0.0001% Triton; Potency, µM (titrated, usually from 57.1 µM), without a hit: at the top dose activity change, negative = inhibition, actives largely listed as inhibitors; 330,000 tested, 0.52% active;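 note: plate controls were no compound for no effect and no enzyme for full effect; nearly all actives have a fitted effect of over 20% in size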
#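 20 mM phosphate pH 7.0 + 0.01% (detergent screen) or 0.0001% Triton X-100; 5.3 nM AmpC reagent; cpd preinc 15 min RT; nitrocefin (800 uM stock) to start; A480 q20 s × 4 min; Activity was normalised to no-enzyme and no-compound control wells.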
# FBPA Giardia inh = qHTS Assay for Inhibitors of Fructose-1,6-bisphosphate Aldolase from Giardia Lamblia; A8B2U2; purified Giardia FBPA; Potency, µM (series often up to 59.6 µM), inactives show at the top dose activity, negative = inhibition, usual class: inhibitors; 290,000 tested, 0.71% active; AID 2451, 2010; note: nearly all actives have a fitted effect of over 55% in size
# Target sequence (A8B2U2 whole entry, looked up): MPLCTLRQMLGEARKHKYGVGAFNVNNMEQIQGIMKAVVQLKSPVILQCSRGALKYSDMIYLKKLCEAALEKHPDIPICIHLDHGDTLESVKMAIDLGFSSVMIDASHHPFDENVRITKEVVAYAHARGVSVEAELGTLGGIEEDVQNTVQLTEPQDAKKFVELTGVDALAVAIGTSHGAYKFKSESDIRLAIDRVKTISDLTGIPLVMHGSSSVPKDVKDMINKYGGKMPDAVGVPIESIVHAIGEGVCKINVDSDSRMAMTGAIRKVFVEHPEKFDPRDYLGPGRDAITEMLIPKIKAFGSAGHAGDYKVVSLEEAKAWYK
#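 Giardia FBPA (40 nM reagent) was preincubated 10 min at RT with compound (up to 57.5 uM final), then substrate plus GAPDH/TPI/NAD/arsenate coupling system with diaphorase/resazurin was added; resorufin fluorescence (525/598 nm) was read after 20 min.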
# * hit, by the source's call; ? = inconclusive; . = no result given. Unless noted, calls come from the whole dose curve; as a rule, active = well fitted curve in the direction sought with a large enough effect; inconclusive = small, poorly fitted or top-dose-only effect, or another doubt; inactive = no such curve, though single readings can be large; an effect the other way counts as inactive or inconclusive. Unless noted, % is set by controls: 0 for no effect and ±100 for the full control effect; potency is the fitted concentration of half-maximal effect.
SMILES,AmpC inh detg,RE007 growth inh,Sm TGR block,AmpC inh no detg,FBPA Giardia inh
O=C(C=Cc1ccco1)N1CCOCC1,.,12%,.,.,.
C/C(=N\Nc1nc2ccccc2c(=O)n1O)c1ccco1,-1%,7%,40µM*,-14%,-11%
O=C(COC(=O)C1CC(=O)N(Cc2ccco2)C1)c1ccc(OC(=O)c2ccco2)cc1 (stereo not given),?,6%,11µM*,78%,-16%
ClC(Cl)(c1nnnn1-c1ccccc1)c1nnnn1-c1ccccc1,?,?,20µM*,-56%,-11%
CN(C(=S)Nc1ccc(Oc2ccccc2)cc1)c1ccc(O)cc1,-7%,4%,40µM*,-14%,1.4µM*
O=C(Cc1ccc(Cl)cc1)Nc1ncccn1,-1%,-3%,0%,-27%,5%
CCn1c(SCC(=O)N2CCCCC2)nc2c(c1=O)SC(C)C2 (stereo not given),-1%,-2%,5%,?,6%
O=C(/C=C/c1ccco1)NCCc1ccc(F)cc1,-5%,0%,7.1µM*,-25%,-13%
O=C(O)CCC(=O)Nc1cccc(-c2nnc(-c3ccccc3)o2)c1,3%,-10%,25µM*,-14%,10%
COc1ccc(S(=O)(=O)N(C)CC(=O)Nc2c(F)cccc2F)cc1,-1%,3%,1%,0.14µM*,-1%
CCC(C)NC(=O)CS(=O)Cc1nc(-c2ccccc2C)oc1C (stereo not given),?,-21%,8.9µM*,12%,2%
Cc1nc(N2CCN(c3ccccc3O)CC2)c2c(-c3ccccc3)csc2n1,?,4%,-8%,-1%,-11%
O=C1C2CC=C(Cl)CC2C(=O)N1CN(Cc1ccco1)CN1C(=O)C2CC=C(Cl)CC2C1=O (stereo not given),-10%,2%,50µM*,-5%,-3%
COc1ccc(OC)c(-c2csc(NC(=O)Cc3ccc(F)cc3)n2)c1,6%,13%,11%,-14%,.
O=C(COC(=O)c1cnccn1)c1ccc(Cl)c([N+](=O)[O-])c1,1%,7%,40µM*,-17%,-4%
COCCNC(=O)Cn1cc(/C=C2\C(=O)NC(=O)N(c3ccccc3F)C2=O)c2ccccc21,1%,-3%,-17%,-8%,2%
C=CCN(CC=C)C(=O)Nc1ccc2nc(C)sc2c1,11%,-20%,7%,-1%,-8%
CC(=O)NCCc1ccc(C(=O)COC(=O)C2CCCCC2)cc1,.,1%,.,22%,.
COc1ccc(N2C(=O)C3C(C2=O)C(C(=O)c2ccc(Cl)cc2)N2CCCC32)cc1 (stereo not given),6%,-28%,25µM*,-23%,-25%
CCOC(=O)N1CCC(NC(=O)CS(=O)Cc2nc(-c3ccc(OC)c(OC)c3)oc2C)CC1 (stereo not given),?,-6%,?,71%,-10%
Cc1ccc(-n2c(=O)[nH]c3sc4c(c3c2=O)CCNC4)cc1C,2%,.,-9%,.,.
O=C(CSc1ncn[nH]1)CSc1ncn[nH]1,0%,-14%,40µM*,-18%,?
CC(=O)OC[C@]12CCC(C)=C[C@H]1O[C@@H]1[C@H](O)[C@@H](OC(C)=O)[C@@]2(C)[C@]12CO2,3%,3.2µM*,5%,-10%,0%
Cc1cc(CSCc2ccc(Cl)cc2)no1,-4%,-6%,-7%,-8%,18%
CCN(CC(O)CON=C1c2ccccc2-c2ccccc21)S(=O)(=O)c1ccc(C)cc1 (stereo not given),-4%,-14%,19%,-3%,1%
SMILES,AmpC inh detg,RE007 growth inh,Sm TGR block,AmpC inh no detg,FBPA Giardia inh
CCC(c1nnnn1Cc1ccco1)N(Cc1cc2cc(C)cc(C)c2[nH]c1=O)CC1CCCO1 (stereo not given),-11%,-17%,22µM*,81%,-21%
Cc1ccc(C(N)=Nc2ccccc2)cc1,-14%,.,-2%,-19%,1%
CCOC(=O)C1C(C(=O)OCC)C1(c1ccccc1)c1ccccc1 (stereo not given),-7%,33%,-8%,10%,-1%
CCCn1c(C(C)NC(=O)c2ccccc2)n[nH]c1=S (stereo not given),-3%,-13%,4%,2%,19%
CCOC(=O)N1CCC(Nc2c(NCCCOC)c(=O)c2=O)CC1,0%,12%,-10%,0.25µM*,-1%
CCCCC1OC2(C)OC(=N)C1(C#N)C(C#N)(C#N)C2c1ccccc1 (stereo not given),-7%,-4%,-34%,-26%,-2%
COc1ccccc1NS(=O)(=O)c1cc(N)ccc1N1CCCCC1,-1%,-15%,.,-25%,-10%
CCOc1ccc(NC(=O)CC2C(=O)N(c3ccc(OC)cc3)C(=O)N2Cc2ccc(OC)cc2)cc1 (stereo not given),4%,-4%,-5%,42%,0%
CC(Cl)C(=O)NNc1cccc(Cl)n1 (stereo not given),1%,17%,13µM*,-6%,-15%
COc1cc(C(=O)O/N=C2\C=CC(=O)C(C)=C2)cc(OC)c1OC,1%,?,3.2µM*,-13%,20µM*
O=C(c1cccc(Br)c1)N1CCN(C(=O)N2CCCCC2)CC1,0%,1%,8%,18%,6%
Cc1cc(Br)ccc1NC(=O)CCS(=O)(=O)c1cccc2nonc12,-4%,-3%,-2%,-10%,-10%
CN1c2cccc3cccc(c23)N(C)C1c1cccs1,4%,-8%,-28%,-33%,-30%
CCC1CN(C)C2Cc3c([nH]c4ccccc34)C(=O)CC1C2C(=O)OC (stereo not given),-12%,-16%,45µM*,-13%,-8%
CCC(=O)NC(=S)NNC(=O)c1ccc(OC)cc1,56µM*,-12%,0%,-44%,-7%
Cc1ccccc1-c1nn2c(=O)cc(CN3CCN(C(=O)/C=C/c4ccccc4)CC3)nc2s1,-4%,.,40µM*,.,.
Clc1ccc(Cn2c(/C=C/c3ccco3)nc3ccccc32)cc1,?,17%,28µM*,-33%,-6%
COc1ccccc1OCc1cc(C(=O)N(C)CCC2CCOCC2)no1,.,8%,.,.,.
CN1C(=S)N(c2ccccc2)C(=O)/C1=C/c1ccco1,-6%,?,?,-16%,-17%
Cc1ccc(C(=O)COC(=O)c2cnccn2)cc1[N+](=O)[O-],4%,11%,-1%,-27%,0%
CCCCN(CCCC)C1=C(C(=O)c2ccccc2)N(CC)S(=O)(=O)c2ccccc21,-1%,.,-7%,.,.
CC(C)n1c(O)c(C2c3cc(Cl)ccc3Oc3[nH]c(=O)n(C(C)C)c(=O)c32)c(=O)[nH]c1=O (stereo not given),3%,?,-35%,-26%,-7%
Cc1ccc(N(C(C)C(=O)O)S(=O)(=O)c2cccnc2)cc1 (stereo not given),?,2%,1%,-2%,7%
CCCCCCNC(=O)N[C@H](C(=O)NCCC[C@H]1CN2C(=NC[C@H]2C)N1CCC(c1ccccc1)c1ccccc1)C(C)O (stereo not given in full),0%,.,0.5µM*,233%,?
